PubChem BioAssay (NCI)
The panel holds about 83,000 compounds, 20% with a hit somewhere; the sample as a whole holds those more often.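 Note: values are percent growth. 100 is the growth of untreated cells, values between 100 and 0 indicate rising inhibition; between -100 and 0 indicates cell death.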 A number with no mark means an inactive call. Calls of active or inactive are those of the source. How the source made its calls: active means growth percent below 10; inactive means the rest.

Assays:
Assay in all cases: NCI-60 one-dose screen, 48 h (100 = growth as untreated, 0 = no growth, -100 = all killed)
[1] = tested on: RPMI-8226 leukemia; conditions: 10 µM unless noted
[2] = tested on: OVCAR-8 ovarian; conditions: 10 µM unless noted
[3] = tested on: OVCAR-5 ovarian; conditions: 10 µM unless noted
[4] = tested on: SK-OV-3 ovarian; conditions: 10 µM unless noted
[5] = tested on: OVCAR-3 ovarian; conditions: 10 µM unless noted
[6] = tested on: HS 578T breast; conditions: 10 µM unless noted
[7] = tested on: NCI/ADR-RES ovarian; conditions: 10 µM unless noted
[8] = tested on: T-47D breast; conditions: 10 µM unless noted
[9] = tested on: BT-549 breast; conditions: 10 µM unless noted
[10] = tested on: MDA-MB-435 melanoma; conditions: 10 µM unless noted
[11] = tested on: SW-620 colon; conditions: 10 µM unless noted
[12] = tested on: MCF7 breast; conditions: 10 µM
[13] = tested on: HCT-116 colon; conditions: 10 µM unless noted
[14] = tested on: HCC-2998 colon; conditions: 10 µM unless noted
[15] = tested on: KM12 colon; conditions: 10 µM unless noted
[16] = tested on: OVCAR-4 ovarian; conditions: 10 µM unless noted
[17] = tested on: IGROV1 ovarian; conditions: 10 µM unless noted

Compound | growth [1] | growth [2] | growth [3] | growth [4] | growth [5] | growth [6] | growth [7] | growth [8] | growth [9] | growth [10] | growth [11] | growth [12] | growth [13] | growth [14] | growth [15] | growth [16] | growth [17]
Cc1ccc(Cn2c(N3CCC(C(=O)NCc4cccs4)CC3)nc3ccccc32)cc1 | 73.7% | 94.3% | 107% | 97.4% | 76.6% | 79.9% | 86.2% | 114% | 75% | 90% | 93.6% | 95.2% | 58.1% | 90.1% | 54.8% |  | 
COc1ccc(-c2cn[nH]c2-c2cc(OC)c(OC)c(OC)c2)cc1OCc1ccccc1 | 8.45% (active) |  | 67.1% | 12.5% | 10.3% | 6.1% (active) | -22.2% (active) | 23.9% | 60% | -61.8% (active) | 26.6% | 17.2% | 17.6% | 34.8% | 14.7% | 50.1% | 44.8%
C=C(C)CCC(C)N1CCC(N2CCC(C(=O)NCCc3ccccc3)CC2)CC1 (centres undefined) | 4.75% (active) | 75.6% | 92.2% | 52.9% | -15.2% (active) | 56.6% | 59.9% | 60.9% | 64.5% | -18.5% (active) | 45.2% | 9.23% (active) | 17.6% | 131% | 24.8% |  | 69.5%
COc1ccccc1C(=O)O/N=C(\N)Cc1cccc2ccccc12 | 73.4% |  | 95.2% | 103% | 4.24% (active) | 97% | 69.8% | 93.3% | 99.4% | 105% | 97.3% | 78.9% | 81.5% | 89.4% | 87.9% | 62.3% | 86.7%
Nc1n[nH]c2ccc([C@@H]3Nc4ccc5[nH]ncc5c4[C@H]4[C@H]5CCC(C5)[C@H]43)cc12 | 17.4% |  | 34.9% | 50.6% | -10.1% (active) | 5.8% (active) | 5.44% (active) | 73.6% |  | -7.49% (active) | 22.2% | 18.7% | 9.49% (active) | 26.2% | 11.5% | 47.6% | 24.2%
COc1ccccc1N1CCN(C(CNS(=O)(=O)c2ccc(Cl)cc2)c2cccnc2)CC1 (centres undefined) | 27.5% | 100% | 113% | 108% | 75.4% | 88.3% | 93.9% | 102% | 84.9% | 86.6% | 101% | 78.3% | 82.6% | 88% | 61.4% |  | 
CCOC(=O)c1cc2c(n1Cc1ccccc1OC)-c1oncc1CCC2 | 14.9% | 35.4% | 69.5% | 24.2% | 8.96% (active) | 10.9% | 15% | 38.6% | 54.9% | -1.95% (active) | 23.8% | 14% | 29.5% | 53.6% | 41.9% |  | 
N#C/C(=C1\SC(=O)CN1c1ccccc1)c1nc2ccccc2s1 | 83.7% | 94.9% | 103% | 99.1% | 87% | 94.3% | 89.2% | 73.6% | 103% | 102% | 93.5% | 73.8% | 89% | 97.3% | 98.4% |  | 
Cc1ccc(C)c(-c2csc(Nc3ccc(C)c(C)c3)n2)c1 | 2.64% (active) |  | 94% | 77.8% | 67.4% | 57.9% | 54.2% | 39.3% | 64.6% | -58.3% (active) | -33% (active) | -30.3% (active) | 3.25% (active) | 27.6% | 59.5% | 54.5% | 81%
COc1ccc(/C=C2/SC(=O)N(CC(=O)N3CCN(c4cc5c(cc4F)c(=O)c(C(=O)O)cn5C4CC4)CC3)C2=O)cc1 | 119% |  | 103% |  | 115% | 99.9% | 99.4% | 104% | 96.1% | 102% | 98.2% | 96% | 100% | 105% | 105% | 107% | 96%
O=Nc1c(O)ccc2ccccc12.O=Nc1c(O)ccc2ccccc12.O=Nc1c([O-])ccc2ccccc12.[Fe+3] |  | 98.4% | 109% | 112% | 102% | 113% | 104% | 104% | 103% | 109% | 97.3% | 89.2% | 97.1% | 113% | 116% | 104% | 91.1%
NC(=O)CSc1nc(-c2ccc(F)cc2)cc(-c2ccco2)n1 | 98.5% |  |  | 102% | 111% | 115% | 105% | 64.1% | 99.5% | 104% | 116% | 83.2% | 98% | 109% | 106% | 100% | 94%
O=C(/C=C/c1ccccn1)c1ccc(OCc2nnc(-c3ccc(Cl)cc3)o2)cc1 |  | 20.8% | 89.6% | 26.8% | 18.6% | 65.7% | 42.5% | -13.7% (active) | 16.5% | -66.2% (active) | -43.6% (active) | -28.3% (active) | -71.6% (active) |  |  | 31% | -22.6% (active)
COc1cc(C(=O)NN=C2c3ccccc3-c3ccccc32)cc(OC)c1OC |  | 34.5% | 63.4% | 22.9% | -1.71% (active) | 50.6% | 23.3% | 37.8% | 43.3% | -22.6% (active) | 19.5% | 11.9% | 20.4% |  | 29.3% | 55.5% | 32.3%
COc1ccc(/C=c2\sc3n(c2=O)NC2C(N=3)N(C)C(=O)N2C)cc1 (centres undefined) | 96.1% |  | 95.1% |  | 102% | 95.9% | 100% | 102% | 111% | 89.6% | 105% | 94.5% | 100% |  | 95.2% | 100% | 
CN=c1ccc2nc3ccc(N)cc3sc-2c1 |  | 2.77% (active) | 24.6% | 30.1% | 10.8% | 59% | 5.34% (active) | 20.1% | 52.4% | -62.6% (active) | 10.8% | -12.7% (active) | 6.01% (active) | 49.8% | 27.9% | -11.2% (active) | 22.3%
NCCCNc1nc2ccccc2c2c(=O)c3cc(F)ccc3sc12 | -2.73% (active) |  | 26.8% |  | -16.4% (active) | 34.6% | 11.4% |  | 81.1% | -91% (active) | -83.5% (active) | -69.8% (active) | -78.2% (active) | -68.8% (active) | -73.7% (active) | 33% | 20.1%
Cn1c(=O)n(C)c2cc(CNCCNc3ccnc4cc(Cl)ccc34)ccc21 |  | 66.6% | 76.7% | 86.2% | 89.3% | 77.6% | 80.3% | 82.4% | 90.8% | 38.7% | 23.1% | 74.2% | 28.1% | 27.4% | 54.5% | 81.5% | 98.8%
COc1cc(C#N)cc2[nH]c(=O)oc12 |  | 112% | 98.8% | 113% | 106% | 99.1% | 99.6% | 101% | 97% | 97.9% | 101% | 101% | 102% | 105% | 101% | 96.9% | 105%
O=c1oc2ccc(Br)cc2c(=O)n1-c1ccc(I)cc1F |  | 10.4% | 22% | 6.53% (active) | 5.31% (active) | 0.536% (active) | 9.96% (active) | -1.18% (active) |  | -1.76% (active) | 10% | 1.41% (active) | 0.0693% (active) | 18.3% | -18% (active) | 15.2% | 15.8%
